HADH2 inh = qHTS Assay for Inhibitors of HADH2 (Hydroxyacyl-Coenzyme A Dehydrogenase, Type II); 3-hydroxyacyl-CoA dehydrogenase type-2 (Homo sapiens), Q99714; recombinant HADH2, NADH fluorescence, beta-hydroxybutyryl-CoA; Potency, µM (top dose mostly 57.1 µM), for inactives: top-dose activity change, negative = inhibition, most hits filed as inhibitors; 3.4% of 73,000 active; AID 886, 2007; also: potency is read from the fitted curve at half-maximal effect; % is scaled to controls: 0 for no effect and ±100 for the full control effect; nearly all actives have a fitted effect of over 60% in size
Target sequence (Q99714 whole entry, looked up, one chain of several): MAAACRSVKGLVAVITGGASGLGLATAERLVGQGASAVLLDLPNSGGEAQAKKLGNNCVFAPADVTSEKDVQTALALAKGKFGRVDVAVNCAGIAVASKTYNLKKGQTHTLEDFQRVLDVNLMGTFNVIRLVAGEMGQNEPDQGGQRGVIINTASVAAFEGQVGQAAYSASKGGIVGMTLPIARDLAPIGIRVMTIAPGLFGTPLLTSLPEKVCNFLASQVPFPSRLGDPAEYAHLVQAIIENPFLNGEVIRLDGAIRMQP
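His-tagged recombinant enzyme from E. coli, 20 nM, preincubated 15 min RT with compound; reaction started with 1 mM NAD+ and 90 uM beta-hydroxybutyryl-CoA in 100 mM Tris-HCl pH 9.0. NADH fluorescence (ex 360/em 450) read over 4 min; last-minus-first difference.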
A350 autofl = qHTS Assay for Spectroscopic Profiling in A350 Spectral Region | Compound autofluorescence, 340/450 nm, Alexa 350 dye-equivalents; hits give high values | max dye-equivalent concentration, M | 11% of 59,000 active; in the data active = max dye-equivalent concentration above about 10 nM; inconclusive = mostly about 1.1 nM to 9.6 nM
4MU fluor = qHTS Assay for Spectroscopic Profiling in 4-MU Spectral Region. compound autofluorescence, 340/450 nm, 4-MU equivalents; hits give high values. max dye-equivalent concentration, M. 11% of 59,000 active; in the data active = max dye-equivalent concentration above about 10 nM; inconclusive = mostly about 1.1 nM to 9.6 nM
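Compounds in 100 mM Tris, pH 8.0, incubated 15 min at room temperature, then fluorescence read at 340 nm excitation/450 nm emission. Signal converted to 4-MU dye-equivalent concentration using an on-plate six-point 4-MU standard curve.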
AID923 = qHTS Assay for Allosteric/Competitive Inhibitors of Caspase-1: Spectroscopic Profiling in AFC Spectral Region. compound fluorescence, AFC spectral region (405/520 nm). Potency, µM (highest dose often 57.5 µM), inactives show at the top dose fluorescence increase, actives largely listed as activators. 1.1% of 75,000 active; also: potency is read from the fitted curve at half-maximal effect; 0% is about no effect
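Compound autofluorescence profiled at 405 nm ex/520 nm em during kinetic caspase 1 run (50 nM enzyme, 5 uM Ac-WEHD-AFC, HEPES pH 7.5, 10 mM DTT). Titration up to 57 uM; baseline from regression intercept, normalized to AFC standard curve.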
HSD17B inh = qHTS Assay for Inhibitors of HSD17B4, hydroxysteroid (17-beta) dehydrogenase 4; 7.6% of 75,000 active; Potency, µM (highest dose often 57.1 µM), for inactives: top-dose activity change, negative = inhibition, usual class: inhibitors; recombinant HSD17B10, NADH fluorescence kinetic; 3-hydroxyacyl-CoA dehydrogenase type-2 (Homo sapiens), Q99714;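 also: the protocol describes HADH2 (HSD17B10) and not the HSD17B4 of the title; potency is read from the fitted curve at half-maximal effect; % is scaled to controls: 0 for no effect and ±100 for the full control effect; nearly all actives have a fitted effect of over 70% in size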
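Enzyme plus compound, 15 min room temperature; substrate mix added (NAD+ 1 mM, beta-hydroxybutyryl-CoA 90 uM final); plates read kinetically for NADH fluorescence. HADH2 was His-tagged, E. coli-derived, 20 nM.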
CRE Fsk mod = Cell signaling CRE-BLA (Fsk stim). CHO CRE-bla reporter (cAMP response element driving beta-lactamase), forskolin EC10, beta-lactamase ratio. Potency, µM (titrated, usually from 38.2 µM), for inactives: at the top dose activity change, negative = inhibition, usual class: activators. 2.5% of 71,000 active; active = well fitted activation curve with a large enough effect in the signal ratio, with a control signal flat, not every such curve was filed as active; inconclusive = small, poorly fitted or top-dose-only effect, or effect the other way, or a change in a side signal; the % refers to the signal ratio; also: potency is read from the fitted curve at half-maximal effect; % of control where 0% means no effect
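Cells were plated overnight at 37 °C, exposed to compound titrations plus EC10 NKH 477 for 3 h, then given CCF4 dye for 2 h at room temperature. Blue/green (460/530 nm) ratio was converted to %Activity and AC50 values calculated.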
Numbers without * were called inactive; i = inactive; ? = inconclusive; · = no result given; ! = not confirmed by another sample; [ ] = remark or other dose. This is a sample that favours compounds with a hit; in the whole collection about 14% have one here. Unless noted, calls follow the shape of the dose curve; as a rule, active = well fitted curve in the direction sought with a large enough effect; inconclusive = small, poorly fitted or top-dose-only effect, or another doubt; inactive = no such curve, though single readings can be large; an effect the other way counts as inactive or inconclusive.

SMILES	HADH2 inh	A350 autofl	4MU fluor	AID923	HSD17B inh	CRE Fsk mod
CCOC(=O)CSC1=Nc2ccccc2C2=NC(CC(=O)NCc3ccc4c(c3)OCO4)C(=O)N12 (stereo unspecified)	-16%	1.1e-08M*	1.1e-08M*	1%	-11%	8%
Cc1nnc(SCC(=O)Nc2sccc2C(N)=O)n1Cc1ccccc1	-9%	i	i	-1%	-11%	?
O=C1c2oc3ccccc3c(=O)c2C(c2ccc(Br)cc2)N1c1ncccn1 (stereo unspecified)	0%	1.3e-08M*	?	-1%	6%	?
Cc1cc2oc3c(c(=O)c2cc1C)C(c1cccc(Br)c1)N(Cc1ccco1)C3=O (stereo unspecified)	7%	i	i	1%	-5%	-4%
N=c1cc(C2(O)CCCCC2)n2c(nc3ccccc32)s1	-4%	?	i	0%	-3%	0%
CCN1C(=O)[C@H]2[C@H]3[C@H](O)[C@H](O)C/C(=N/OC[C@@H](O)COCc4ccco4)[C@@H]3CC[C@@H]2C1=O	3%[11.4 µM]	·	·	2%[11.5 µM]	3%[11.4 µM]	·
CC(C)COC[C@H](CN(Cc1ccccc1)c1ccccc1)N1CCCC1	3.2µM*!	?	?	-4%[25.7 µM]	-3%[25.6 µM]	-16%[17.1 µM]
COc1ccc(CCC(=O)NCc2cnn(C)c2)cc1	32µM*	5.4e-08M*	5.4e-08M*	-1%	16µM*	14%
CCOc1ccc2nc(NC(=O)C3CCN(c4cnccn4)CC3)sc2c1	34%	4.5e-08M*	4.5e-08M*	1%	?	?
COC(=O)c1cccc(Oc2nc3c(c(=O)n(C)c(=O)n3C)n2Cc2ccc(C)cc2)c1	11%	i	i	2%	-3%	12%
COc1cccc(/C=N/n2cncn2)c1OCC#N	?	?	?	0%	25µM*	?
CC1CC(C)CN(CCC(=O)Nc2cccc(Cl)c2)C1 (stereo unspecified)	-2%	·	·	4%	3%	-9%
c1ccc(-c2noc(-c3cccnc3)n2)cc1	9%[11.4 µM]	·	·	-1%	-1%	?
COC(=O)c1ccc(CSc2nc3ccccc3c(=O)n2-c2ccc(OC)c(OC)c2)o1	8%	i	i	1%	-7%	13µM*
CCN(CC)c1nc(Nc2ccc(Cl)cc2)nc(OCC#N)n1	19%	i	i	-1%	3%	5µM*
O=c1cnc2cnc(Oc3ccccc3)nc2n1Cc1ccc(F)cc1	3%	i	i	2%	0%	-5%
CCN1CCN(Cc2ccc(NC(=O)Nc3cccs3)cc2)CC1	?	i	i	0%	-15%	-13%
Cc1ccc(Cl)cc1N1CCN(S(=O)(=O)c2ccc3c(c2)OCCO3)CC1	4%	i	i	2%	0%	5%
Cc1cc(O)c(/C=N/c2ccccn2)c(=O)o1	-2%	3.7e-08M*	3.8e-08M*	12%	-12%	-7%
CCOC(=O)C1CCN(C(=O)Nc2ccc3oc(C)nc3c2)CC1	4%	i	i	1%	-1%	1%
COc1ccc(-c2cn3cccnc3n2)cc1NC(=O)C1CCCC1	14%	1e-07M*	1e-07M*	0%	?	?
Cc1ccc2oc(=O)c3cc(C(=O)NCCN4CCN(C)CC4)sc3c2c1	-4%	·	·	0%	25µM*	?
COC(=O)c1[nH]c2cccc(OC)c2c1NC(=O)CCN1CCN(c2cccc(Cl)c2)CC1	-26%	?	1.4e-08M*	-2%	25µM*	-11%
COc1ccc2[nH]c(=O)c(CN(Cc3ccc4c(c3)OCO4)C(C)=O)cc2c1	-4%	8.3e-08M*	6.3e-08M*	0%	?	13%
O=C(O)c1cc(-c2ccc(-c3ccc(-c4cc(C(=O)O)c5cc(Cl)ccc5n4)cc3)cc2)nc2ccc(Cl)cc12	3.2µM*	1.7e-06M*	1.6e-06M*	1%[11.5 µM]	3.2µM*	21%[7.6 µM]
SMILES	HADH2 inh	A350 autofl	4MU fluor	AID923	HSD17B inh	CRE Fsk mod
O=c1[nH]c(CN2CCN(Cc3ccccc3)CC2)nc2sc3c(c12)CCC3	17%	1.4e-08M*	1.5e-08M*	3%	?	?
COc1ccc2[nH]c(=O)c(CN(C(=O)COc3ccccc3)C(C)C)cc2c1	-2%	2.5e-07M*	2e-07M*	0%	32µM*	10%
Cc1nn(-c2ccc(F)cc2)c2c1cc(C#N)c1nc3ccccc3n12	5%	6e-07M*	4.3e-07M*	7%	0.63µM*	3%
CC(=O)N1CCC2(CCN(Cc3ccncc3)CC2)CC1	-4%	i	i	2%	4%	-4%
CC(C)=CCC/C(C)=C/CO	7%[11.4 µM]	i	i	5%[11.5 µM]	4%[11.4 µM]	15%[7.6 µM]
CCOC(=O)c1c(C)[nH]c(C(=O)COC(=O)c2oc3ccc(OC)cc3c2C)c1C	-64%	i	i	-3%	?	?
CCCCNC(=O)CC1N=C2c3ccccc3N=C(SCC(=O)Nc3cccc(C)c3)N2C1=O (stereo unspecified)	-7%	1.3e-08M*	1.4e-08M*	-3%	-9%	-16%
CC(=O)N1CCN(C(=O)CCc2nc3sc4c(c3c(=O)[nH]2)CCCC4)CC1	10%	2.2e-08M*	1.6e-08M*	-1%	?	2%
Cc1cc2ncn(CC(=O)O)c2cc1C	-2%[11.4 µM]	i	i	-1%[11.5 µM]	-4%[11.4 µM]	-1%[7.6 µM]
CC(C)(C)NC[C@@H](O)COc1nsnc1N1CCOCC1	·	·	·	0%	4%	·
CCc1nc(N)c(C#N)c(-c2ccc(O)c(OC)c2)c1C	-2%	i	i	1%	-22%	10µM*
O=C(OCc1cc(-c2ccccc2)no1)c1ccc2ccccc2n1	9%	1.7e-07M*	1.3e-07M*	3%	-24%	0%
CCOC(=O)c1sc(NC(=O)c2ccc(S(=O)(=O)N3CCOCC3)cc2)cc1C	26%	1.3e-08M*	1.2e-08M*	6%	111%	?
COC(=O)C1=C(C)NC2=C(C(=O)CCC2)C1c1ccsc1 (stereo unspecified)	-28%	·	·	13%	?	7%
O=C(O)[C@@H](Br)[C@@H](Br)c1ccccc1[N+](=O)[O-]	-14%[11.4 µM]	i	i	-1%[11.5 µM]	3%[11.4 µM]	-7%[7.6 µM]
c1coc(-c2nnc3sc(C4CCCCC4)nn23)c1	·	i	i	·	·	·
COC(=O)c1ccc(CSc2nnnn2C)o1	5%	i	i	0%	9%	4%
O=C1NCC2=C1C(c1ccc(Br)cc1)Nc1ccccc1N2 (stereo unspecified)	-9%[11.4 µM]	·	·	2%	4%	?
COC(=O)c1cccc(Oc2nc3c(c(=O)n(C)c(=O)n3C)n2C(C)C)c1	0%	·	·	-1%	15%	2.5µM*
